# Laboratory results from PubChem BioAssay.
# A number with no mark means an inactive call. No rule for the calls is given here.
# Tested on: Aerobactin synthetase IucA (Klebsiella pneumoniae, hypervirulent)
# Assay: biochemical IucA inhibition screen of LOPAC library by absorbance (AID 1346212);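 also: 100% = no compound wells and 0% = no enzyme wells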
# Conditions: IucA enzyme assay, absorbance (OD) readout; stronger effect = lower value;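 tested at 8 µM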
row,Compound,remaining activity
1,NS(=O)(=O)C#Cc1ccccc1,118%
2,CC(Oc1ccc(Oc2cnc3ccc(Cl)cc3n2)cc1)C(=O)O (stereo not given),108%
3,CN(C)CCCCSC(=N)N,84.5%
4,CNc1cc(NS(=O)(=O)c2ccc(N)cc2)nc(NC)n1,104%
5,N#C/C(=C\c1ccc(O)c(O)c1)C(=O)c1ccc(O)c(O)c1,79.7%
6,CN(C(=O)CCCOc1ccc2[nH]c(=O)ccc2c1)C1CCCCC1,124%
7,Cn1ccc2cc(NC(=O)Nc3cccnc3)ccc21,117%
8,N#C/C(=C\c1ccc(O)c(O)c1)C(=O)NCCCNC(=O)/C(C#N)=C/c1ccc(O)c(O)c1,98.2%
9,N=C(N)c1ccc(N)cc1,112%
10,CCC(NC(C)C)C(O)c1ccc(O)c(O)c1 (stereo not given),102%
11,CC[C@H]1CN2CCc3cc(OC)c(OC)cc3[C@@H]2C[C@@H]1C[C@H]1NCCc2cc(OC)c(OC)cc21,123%
12,CC(C)NC[C@@H](O)COc1ccc(CC(N)=O)cc1,117%
13,NC(N)=NCc1cccc(I)c1,118%
14,CCCCCCCCCCCCCCCC(=O)NCC(COP(=O)([O-])OCC[N+](C)(C)C)OCC (stereo not given),74.4%
15,Fc1cccc(/C=N/N=C/c2cccc(F)c2)c1,123%
16,CCCC[C@@]1(C2CCCC2)Cc2cc(OCC(=O)O)c(Cl)c(Cl)c2C1=O,106%
17,Cc1[nH]c(=O)c(C#N)cc1-c1ccc2nccn2c1,112%
18,Cc1ccc(S(=O)(=O)/C=C/C#N)cc1,100%
19,CC(N)=O,124%
20,Oc1ccccc1O,112%

row,Compound,remaining activity
1,CN(C)C(N)=NCCC[C@H](N)C(=O)O,97.3%
2,Nc1c(C(=O)Nc2nnc(-c3ccccc3)s2)sc2nc3c(cc12)CCCCC3,109%
3,CN(C)CC[C@@H](c1ccc(Br)cc1)c1ccccn1,88.6%
4,O=C(NCC1CCCCN1)c1cc(OCC(F)(F)F)ccc1OCC(F)(F)F (stereo not given),91.1%
5,C[C@]12CCC(=O)C=C1CC[C@@H]1[C@@H]2[C@@H](O)C[C@@]2(C)[C@H]1CC[C@]2(O)C(=O)COC(=O)CCC(=O)O,92.9%
6,OCc1ccc(-c2nn(Cc3ccccc3)c3ccccc23)o1,118%
7,CC1CCN(CC[C@H]2CCCN2S(=O)(=O)c2cccc(O)c2)CC1,125%
8,CC[N+](C)(C)Cc1ccccc1Br,108%
9,CC1=C(C(=O)O)N2C(=O)[C@@H](NC(=O)[C@H](N)C3=CCC=CC3)[C@H]2SC1,113%
10,COC1(C2=NCCN2)COc2ccccc2O1 (stereo not given),105%
11,CCCCS(=N)(=O)CC[C@H](N)C(=O)O (stereo not given in full),92.2%
12,COc1ccccc1NC(=O)Nc1nc(-c2cccnc2)nc2ccccc12,105%
13,O=c1[nH]c(=O)c2nc3ccccc3nc2[nH]1,114%
14,CCCn1c(=O)c2c(ncn2C)n(CCC)c1=O,110%
15,OCCN1CCN(CC/C=C2/c3ccccc3Sc3ccc(C(F)(F)F)cc32)CC1,105%
16,O=C(O)CCC(C(=O)O)N1C(=O)c2ccccc2C1=O (stereo not given),121%
17,CC1(C)C(=O)N(CCN2CCC(C(=O)c3ccc(F)cc3)CC2)c2ccccc21,118%
18,CCn1ccnc1CC1COc2ccccc2O1 (stereo not given),112%
19,Cc1ccccc1N1CCN(S(=O)(=O)C[C@@]23CC[C@H](CC2NC(=O)[C@H](N)CCS(C)(=O)=O)C3(C)C)CC1 (stereo not given in full),121%
20,O=S(=O)(c1cccc2c(I)cccc12)N1CCCNCC1,107%
